Laboratory results as given in PubChem BioAssay AID449768 (Vanderbilt High Throughput Screening Facility, 2010).
Hit rate of the full screen: of about 110,000 compounds, about 1,400 (1.3%) were called active.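 The calls were made as follows: active = Z score or B-score, a plate-position-corrected score, falls beyond the plate's 99.7% confidence bounds, in either direction; inactive = both scores lie inside the 99.7% bounds.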 The entries come from a sample that favours actives as a whole.

Molecular target: Sodium-dependent dopamine transporter (Homo sapiens) (UniProt Q01959)
Experiment: modulators of human DAT uptake with cocaine – cell-based, LLC-PK1 hDAT, [14C]-dopamine uptake, MLSMR, cocaine antagonist project, primary screen (AID 449768);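 also: scored against the spread of the other compound wells on the same plate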
Details: LLC-PK1 hDAT cells, [14C]-dopamine uptake with cocaine IC80; at 10 µM; actives deviate in either direction

Sodium-dependent dopamine transporter (Homo sapiens), sequence (Q01959 whole entry, looked up): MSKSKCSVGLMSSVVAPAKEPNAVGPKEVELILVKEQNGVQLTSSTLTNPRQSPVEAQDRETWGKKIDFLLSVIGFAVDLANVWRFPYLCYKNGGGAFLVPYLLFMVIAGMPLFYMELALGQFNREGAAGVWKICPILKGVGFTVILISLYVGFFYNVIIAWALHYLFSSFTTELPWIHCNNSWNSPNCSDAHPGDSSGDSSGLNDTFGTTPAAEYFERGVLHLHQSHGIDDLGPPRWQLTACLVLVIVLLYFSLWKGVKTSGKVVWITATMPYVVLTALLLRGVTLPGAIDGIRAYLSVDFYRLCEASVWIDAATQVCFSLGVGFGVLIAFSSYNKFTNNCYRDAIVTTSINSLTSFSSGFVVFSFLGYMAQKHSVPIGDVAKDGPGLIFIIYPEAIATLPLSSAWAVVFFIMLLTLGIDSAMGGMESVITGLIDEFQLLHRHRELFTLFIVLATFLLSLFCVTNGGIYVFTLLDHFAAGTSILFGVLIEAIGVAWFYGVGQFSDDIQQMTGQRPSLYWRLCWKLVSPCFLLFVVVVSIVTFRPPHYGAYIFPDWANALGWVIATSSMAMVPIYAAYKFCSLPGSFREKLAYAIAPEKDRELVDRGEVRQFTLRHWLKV

B-score, active:
COc1ccc(-c2[nH]nc(-c3ccccc3)c2-c2nc3ccccc3[nH]2)cc1 -7.37
CCOC(=O)CNC(=O)CSc1nc2cccnc2n1CC -8.17
CCCc1nc2c(C)cc(-c3nc4ccccc4n3C)cc2n1Cc1ccc(-c2ccccc2C(=O)O)cc1 3.87
CCC1SC2=NCCN2C1(O)c1ccc(Cl)cc1 (stereo not given) -5.92
CC(=O)Nc1nonc1-c1nc2ccccc2n1Cc1ccccn1 3.49
Oc1c(Cl)cc(Cl)c(Cl)c1Cc1c(O)c(Cl)cc(Cl)c1Cl -5.94
CCc1ccc2ncc(C(=O)c3ccccc3)c(N3CCOCC3)c2c1 2.66
O=C(O)c1ccccc1NC(=S)NC(NC(=O)c1ccccc1[N+](=O)[O-])C(Cl)(Cl)Cl (stereo not given) -2.89
Fc1ccc(-c2ccc(-c3nn4c(-c5ccco5)nnc4s3)o2)cc1 -8.2
Cc1c(NC(=O)C(C)OC(=O)c2cc3c4ccccc4n(C)c3s2)c(=O)n(-c2ccccc2)n1C (stereo not given) 4.67
COC(=O)C1(S(=O)(=O)C2(C(=O)OC)CCCC2)CCCC1 -2.03
CCOC(=O)c1sc(N(Cc2ccccc2)C(=O)CN2C(=O)CN(C)C2=O)nc1C 4.19
CCOc1cc(-c2noc(CCC(=O)N3CCOCC3)n2)ccc1OC 2.65
Nc1nnc(SCCN2C(=O)c3ccccc3S2(=O)=O)s1 2.06
Cc1ccc(S(=O)(=O)Oc2ccc(/C=N/NC(=O)c3c(Cl)cnn3C)cc2)cc1 -7.83
CCOC(=O)c1cc(-c2nnc(-c3cc(OC)c(OC)c(OC)c3)o2)c(C)nc1C 1.41
CCOC(=O)N1CCN(C(=O)c2ccc(S(=O)(=O)c3ccc(C)cc3)c(NC(C)=O)c2)CC1 -7.14
Cc1c(C(=O)N2CCOCC2)[nH]c2ccc(OCc3ccccc3)cc12 2.65
COc1cc2[nH]c(=O)n(CCC(=O)NC3CCN(Cc4ccccc4)CC3)c(=O)c2cc1OC 3.31

B-score, inactive:
COc1cccc(/C=N/NC(=O)c2cccc([N+](=O)[O-])c2)c1OS(=O)(=O)c1ccc(C)cc1 -0.0993
O=C1N[C@@H](Cc2ccccc2)C(=O)N2[C@@H]3N(S(=O)(=O)c4ccc(F)cc4)c4ccccc4[C@]3(Br)C[C@@H]12 1.04
C[C@@H]1CC[C@]2(O[C@@H](CCO)C[C@H](O)[C@H]2O)O1 -0.347
CC(=O)Nc1cc(C(=O)O)ccc1S(=O)(=O)c1ccc(Cl)cc1 -0.803
CC/C=C/C(=O)N1CC2(CC(c3cccc(NC(=O)CC)c3)=NO2)C[C@H]1C(N)=O (stereo not given in full) 0.271
C1=C(CCNc2ncnc3c2cnn3-c2ccccc2)CCCC1 1.22
N/C(=N\OC(=O)Nc1ccc(Cl)c(Cl)c1)c1ncc(C(F)(F)F)cc1Cl 0.438
O=C(Nc1cccc(-c2nc3ncccc3o2)c1)c1ccco1 0.346
CCOC(=O)N1CCN(C(=O)c2ccc3c(c2)N(Cc2ccc(C)cc2)CCS3)CC1 0.333
COc1cc(C2C(C(=O)c3ccc(C)o3)=C(O)C(=O)N2Cc2cccnc2)ccc1O (stereo not given) -0.83
COC(=O)C1=C[C@@H](C(=O)OC)[C@@H]2C3=C(C(=O)[C@]2(C)NC(=O)c2ccccc2)[C@H](C)n2c(=O)n(C)c(=O)n2[C@@H]3C1 -0.415
C[C@@H]1NC(=O)c2cc([N+](=O)[O-])cc(F)c2NCCC[C@@H](C(N)=O)NC(=O)[C@H](CC(N)=O)NC1=O -0.649
Cn1cc(CCC(=O)NCc2ccc3c(c2)OCO3)c2ccccc21 0.0949
Cc1cccc(Nc2nc(NCCO)nc(N3CCCC3)n2)c1 1.01
COC(=O)C(NC(=O)c1ccc(OC)cc1)(Nc1ncc(S(=O)(=O)c2ccc([N+](=O)[O-])cc2)s1)C(F)(F)F (stereo not given) 1.29
CCOc1ccc(-c2nnn(CC(=O)N3CCN(c4ccc(OC)cc4)CC3)n2)cc1OCC -0.869
CS(=O)(=O)c1ccc2nc(NC(=O)C3CCCCC3)sc2c1 2.38
CC(=O)NC(Cc1ccc(F)cc1)C(=O)O (stereo not given) -0.111
CCO[C@H]1OC(C(=O)Nc2ccccc2)=C[C@@H](C2CC2)[C@@H]1CCCO -0.987
C#CCNC(=O)C1=C[C@@H](c2ccccc2)[C@H](CCCO)[C@@H](OCC)O1 -0.204
c1ccc2[nH]c(-c3nc4ccccc4[nH]3)nc2c1 0.0135
CCOC(=O)c1sc(NC(=O)CSc2nc3c(c(=O)n2-c2ccccc2)SCC3)c(C(=O)OCC)c1C 0.723
CCCNC(=O)Nc1ccccc1C(=O)Nc1ccc(OC)cc1 1.39
Cc1ccc(/C=N/NC(=O)c2sccc2OCc2ccc(F)cc2)cc1 -0.168
COC(=O)c1c(C)cc(O)c(C)c1O -0.00953
O=C(Cn1cnc2c(cnn2-c2ccccc2)c1=O)NCc1ccccc1 -0.925
Cc1ccc2nc(NC(=O)C3CCN(S(=O)(=O)c4ccc5c(c4)oc(=O)n5C)CC3)sc2c1 -0.00508
COC(C[C@@H](O)[C@H](C)[C@H](O)COCc1ccccc1)OC -0.281
C=C1C2C[C@H](O)C(C)(C)[C@@]2(O)[C@H](O)C[C@]23C[C@@](C)(O)[C@H](CC[C@H]12)[C@H]3O (stereo not given in full) -0.371
Cc1nc(SCC(=O)Nc2cc(C)on2)c2c(C)c(C)sc2n1 0.457
NC(=O)c1sc2nc3c(c(-c4ccccc4)c2c1N)CCC3 0.0164
COc1ccc2c(c1)CCNC2Cc1ccc(OC)c(O)c1 (stereo not given) -0.654
CCCCN1C(=S)NC[C@@H]1C(C)CC (stereo not given in full) -0.761
CCCc1nnc(NC(=O)CN2C(=O)c3ccccc3S2(=O)=O)s1 -0.746
Cc1ccc(NC(=S)NCCN2CCOCC2)cc1 -0.206
C/C=C(\C)C(=O)NCCN1C2=NC[C@H](Cc3ccc(O)cc3)N2C[C@@H]1Cc1ccc(OC)cc1 1.04
NC1=NC[C@@H](Cc2ccc(O)cc2)N1CC1CCCCC1 0.203
COC(=O)C1=C(N)Oc2cc(C)oc(=O)c2C1c1cccnc1 (stereo not given) 0.0204
NC(=O)CC(NC(=O)Cc1cccc2ccccc12)c1ccc(NCc2cc(F)ccc2F)c([N+](=O)[O-])c1 (stereo not given) 0.0495
CCOC(=O)c1c(NC(=O)C(C)Sc2c[nH]c3ccccc23)sc2c1CCC2 (stereo not given) -0.485
CCOC(=O)C1=C(C)NC(C)=C(C(=O)OCC)C1c1ccccn1 -1.62
CCOC(=O)c1ccc(N2C(=O)CC(N(C)Cc3ccccc3)C2=O)cc1 (stereo not given) -0.402
COC(=O)CNC(=O)c1ccccc1[N+](=O)[O-] -0.561
CCN1C(=O)N[C@@H](CCc2ccccc2)C(C(=O)OC)=C1C 0.0945
CCc1ccc(NC(=O)CSc2nc3ccccc3c(=O)n2CCN2CCOCC2)cc1 0.477
C[C@@H](C(=O)N1CCNCC1)n1cc(CCC(=O)O)nn1 -0.0383
COc1ccc(C2/C=C\CN(S(=O)(=O)c3cccs3)CC(=O)N2Cc2ccc(F)cc2)cc1 (stereo not given) 0.769
COc1ccc(N2CCN(C(=O)CCc3nc(-c4ccc(C)cc4)no3)CC2)cc1 0.227
CCO[C@H]1OC(C(=O)N2CCN(Cc3ccccc3)CC2)=C[C@@H](c2cn(C(C)=O)c3ccccc23)[C@@H]1CCCO -0.181
Cc1ccc(NC(=O)CN2CCc3ccccc3C2)cc1 -0.0113
Cc1ccc(N2CCN(S(=O)(=O)c3ccc(F)cc3)CC2)c(C)c1 0.000185
CCOc1cc2[nH]c(=O)n(CCC(=O)NCc3ccc(OC)cc3)c(=O)c2cc1OCC -0.216
C#CCOCCOCCOCCNc1nc(N2CCN(C(=O)C([C@@H](C)CC)n3cc(C(N)COC(=O)C(F)(F)F)nn3)CC2)nc(N2CCN(C(=O)[C@H](Cc3ccc(O)cc3)n3cc(C(N)[C@H](C)CC)nn3)CC2)n1 (stereo not given in full) -0.939
O=C(NCC1CC1)c1onc(CSc2ccccc2)c1C(=O)NCC1CC1 1.29
NC(=O)C[C@@H]1NC(=O)CNC(=O)c2cc([N+](=O)[O-])cc(I)c2NCCC(C(N)=O)NC1=O (stereo not given in full) 0.453
Cc1nc(SCC(=O)N2CCc3ccccc3C2)c2c(C)c(C)sc2n1 2.48
CN1CCN(C(CNS(=O)(=O)c2cccs2)c2cccnc2)CC1 (stereo not given) -0.00301
COC(=O)CCCC1=CC2=CC(=O)C(C)(OC(=O)c3cccs3)C(=O)C2=CN1CC1CC1 (stereo not given) -0.726
COC(C/C=C/C(=O)[C@@H](C)OCc1ccccc1)OC 0.0548
O=C1CC2(CCCC2)Oc2ccc(Cl)cc21 0.175
CC1=C(C(=O)OCc2ccccc2)C(c2ccc(C(F)(F)F)cc2)NC(=O)N1CCCCCC(=O)O (stereo not given) 0.765
C=CCSc1nnc2c(n1)-c1cccc3cccc-2c13 0.0257
CC(=O)Oc1ccc(C(=O)Nc2nccs2)cc1 -1.53
Cc1cc(C)cc(OCC(=O)Nc2nc3ccc([N+](=O)[O-])cc3s2)c1 0.303
CC(C)(C)CN1C(=O)C(=O)NC[C@H]1Cc1cccc2ccccc12 1.91
C#CCNC(=O)[C@H](Cc1ccc(C(=O)c2ccccc2)cc1)NC(=O)OC(C)(C)C -0.105
CC[C@@H](C)[C@@H](C(=O)N1CCN(C(=O)OC(C)(C)C)CC1)n1cc(CCC(=O)O)nn1 -0.83
CCOC(=O)CNC(=O)CSc1nnc(-c2cccc(OC)c2)n1CC 0.102
COc1ccc(CNC(=O)C2(CC3CC(c4ccccc4)=NO3)CCN(C(=O)c3cccc(O)c3)CC2)cc1 (stereo not given) 0.0185
CCN1C(=O)N[C@@H](c2ccccc2)C(C(=O)OC)=C1C -0.748
COc1ccc(S(=O)(=O)N2CCC(C(=O)N3CCc4ccccc4C3)CC2)cc1OC 0.19
